Reference: PubChem BioAssay (Tox21)
Inconclusive results are not listed. Activity calls are given as the source filed them. Unless noted, the call rests on the fitted dose curve. Where a SMILES comes first, the peptide text is derived from it. [ ]: non-standard residue; d: D form. pGlu = O=C1CC[C@@H](C(=O)O)N1

Test: qHTS assay to identify small molecule agonists of the NFkB signaling pathway - cell viability counter screen (AID 1159515); further: nearly all actives have a fitted effect of over 55% in size
Settings: NFkB-bla ME-180 viability, CellTiter-Glo luminescence, 5 h; series mostly up to 61 µM; activity, negative = cytotoxic: at the top concentration
In short: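 Multiplexed viability readout: after the 5 hr compound exposure and 1.5 hr FRET substrate step, CellTiter-Glo reagent went into the same NFkB-bla ME-180 wells; ATP luminescence was measured after 30 min at room temperature.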
On the % scale 0 is the no-effect control and ±100 the full control effect.

Compound	activity, negative = cytotoxic
C=CCCC(=O)O	5.78% (inactive)
O=C(O)CC(C(=O)O)S(=O)(=O)O (stereo not drawn)	0.875% (inactive)
CC(C)CCCO	0.802% (inactive)
CC(COc1ccccc1)NN (stereo not drawn)	4.13% (inactive)
Nc1ccn([C@@H]2O[C@H](CO)[C@@H](O)[C@@H]2O)c(=O)n1	3.92% (inactive)
CCNC(=O)[C@@H]1CCCN1C(=O)[C@H](CCCN=C(N)N)NC(=O)[C@H](CC(C)C)NC(=O)CNC(=O)[C@H](Cc1ccc(O)cc1)NC(=O)[C@H](CO)NC(=O)[C@H](Cc1c[nH]c2ccccc12)NC(=O)[C@H](Cc1cnc[nH]1)NC(=O)[C@@H]1CCC(=O)N1 ([pGlu]HWSYGLRP-NHEt)	-0.731% (inactive)
CCCCN(CCC(=O)OCC)C(C)=O	7.05% (inactive)
CCCn1cc[n+](C)c1C	-7.07% [at 78.8 µM] (inactive)
Clc1cc(Cl)cc(Cl)c1	5.97% (inactive)
CCOC(=O)COc1cc(-n2ncc(C(F)(F)F)c(C)c2=O)c(F)cc1Cl	-1.45% (inactive)
CC(C)COC(=O)c1ccc(N)cc1	4.93% (inactive)
CC(=O)OCC(=O)[C@@]1(O)[C@H](C)C[C@H]2[C@@H]3CCC4=CC(=O)C=C[C@]4(C)[C@@]3(F)[C@@H](O)C[C@@]21C	-21.5% (inactive)
O=C(O)CCCC[P+](c1ccccc1)(c1ccccc1)c1ccccc1	0.293% (inactive)
CC1=CCC(O)(C(C)C)CC1 (stereo not drawn)	4.34% (inactive)
[K+]	0.932% (inactive)

Test: qHTS assay to identify small molecule agonists of the endoplasmic reticulum stress response signaling pathway (AID 1159516; active means well fitted activation curve with a large enough effect in the signal ratio in the repeat runs, not every such curve was filed as active; the % refers to the signal ratio)
Settings: ESRE-bla HeLa, ER stress beta-lactamase reporter, 5 h; series mostly up to 61 µM; activation: at the top concentration
In short: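 Tox21 10K library screened in quantitative HTS format on ESRE-bla HeLa cells, a beta-lactamase reporter under ER stress response element control; 5 hr treatment, FRET read.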

Compound	activation
O=C(O)CNC(=O)c1ccccc1	0.273% (inactive)
CC(C)CC(C)(N)C#N (stereo not drawn)	1.6% [at 78.8 µM] (inactive)
CCOC(=O)c1cnc2c(cnn2CC)c1NN=C(C)C	2.54% (inactive)
COc1ccccc1OCC1CNC(=O)O1 (stereo not drawn)	-1.16% (inactive)
CO/N=C(\C(=O)N[C@@H]1C(=O)N2C(C(=O)O)=C(CSc3nc(=O)c(O)nn3C)CS[C@H]12)c1csc(N)n1	-0.0417% (inactive)
O=C1CCCCCCCCCCCCCCO1	-0.0627% (inactive)
CCCc1nn(C)c2c(=O)[nH]c(-c3cc(S(=O)(=O)N4CCN(C)CC4)ccc3OCC)nc12	2.33% (inactive)
CCCCOC(=O)CCC(C)=O	-6.54% (inactive)
O=CN(CCO)CCO	-2.03% (inactive)
C[N+](C)(CCOc1ccccc1)Cc1cccs1	-1.1% (inactive)
CC1=NN(c2cccc(S(=O)(=O)O)c2)C(=O)C1	0.797% (inactive)
CCOC(=O)C1=NOC(c2ccccc2)(c2ccccc2)C1	2.52% (inactive)
CCC(=O)OCc1ccccc1	4.69% (inactive)
COc1cc(C(=O)OC(COCCC(C)C)CN2CCOCC2)cc(OC)c1OC (stereo not drawn)	1.25% (inactive)
CC12CCC(C(=O)C1=O)C2(C)C (stereo not drawn)	-4.58% [at 78.8 µM] (inactive)
NC(N)=NCCN1CCCCCCC1	2.69% [at 0.628 µM] (inactive)
Cc1ncc(COP(=O)(O)O)c(C=O)c1O	-1.1% (inactive)
CC(=O)Oc1cccc(C)c1	2.28% (inactive)
CN1[C@@H]2CC[C@H]1CC(OC(=O)C(O)c1ccccc1)C2 (stereo partly drawn)	-1.45% (inactive)

Compound	activation
CC(N)C12CC3CC(CC(C3)C1)C2 (stereo not drawn)	0.359% (inactive)
CCN(CC#N)c1cccc(C)c1	-0.752% (inactive)
CC1=NN(c2cc(S(=O)(=O)O)ccc2Cl)C(=O)C1N=Nc1ccccc1 (stereo not drawn)	-1.06% (inactive)
CC(=O)c1ccccc1[N+](=O)[O-]	1.68% (inactive)
C=CCCC(=O)O	7.34% (inactive)
O=C(O)CC(C(=O)O)S(=O)(=O)O (stereo not drawn)	-2.51% (inactive)
CC(C)CCCO	1.94% (inactive)
CC(COc1ccccc1)NN (stereo not drawn)	-2.18% (inactive)
Nc1ccn([C@@H]2O[C@H](CO)[C@@H](O)[C@@H]2O)c(=O)n1	-0.215% (inactive)
CCNC(=O)[C@@H]1CCCN1C(=O)[C@H](CCCN=C(N)N)NC(=O)[C@H](CC(C)C)NC(=O)CNC(=O)[C@H](Cc1ccc(O)cc1)NC(=O)[C@H](CO)NC(=O)[C@H](Cc1c[nH]c2ccccc12)NC(=O)[C@H](Cc1cnc[nH]1)NC(=O)[C@@H]1CCC(=O)N1 ([pGlu]HWSYGLRP-NHEt)	1.2% (inactive)
CCCCN(CCC(=O)OCC)C(C)=O	-0.62% (inactive)
CCCn1cc[n+](C)c1C	-3.06% [at 78.8 µM] (inactive)
Clc1cc(Cl)cc(Cl)c1	1.55% (inactive)
CCOC(=O)COc1cc(-n2ncc(C(F)(F)F)c(C)c2=O)c(F)cc1Cl	0.435% (inactive)
CC(C)COC(=O)c1ccc(N)cc1	-2.05% (inactive)
CC(=O)OCC(=O)[C@@]1(O)[C@H](C)C[C@H]2[C@@H]3CCC4=CC(=O)C=C[C@]4(C)[C@@]3(F)[C@@H](O)C[C@@]21C	2.61% (inactive)
O=C(O)CCCC[P+](c1ccccc1)(c1ccccc1)c1ccccc1	0.437% (inactive)
CC1=CCC(O)(C(C)C)CC1 (stereo not drawn)	4.46% (inactive)
[K+]	2.78% (inactive)
